From PubChem BioAssay AID1159580 (chemical genetic matrix, 2015)
“And” between values parts separate entries of the source, which are not always exact repeats. Identical values can stand only once. Hit rate of the full screen: of about 5,500 compounds, about 2,000 (36%) were called active. Inconclusive results (about 18%) are left out. Cut-off read from the data, not from the text of the source: active = normalized growth mostly below about 0.91 (no sharp cut-off); inconclusive = no clear call, values can overlap the other calls; inactive = mostly above about 0.92. The list shows a part of the results.

Experiment: chemical genetic growth profiling, strain panel (AID 1159580);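 note: tested at 20 µM; growth read once vehicle control cultures reached saturation at 30 °C; 1 = growth at the plate median or of vehicle wells; lower values mean less growth of the strain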
Details: S. cerevisiae deletion strains, growth OD

Measured: normalized growth

CCC(C(=O)O)c1ccccc1 (configuration not stated)
inactive: locus YAL013W, strain DEP1, active compounds read low 1.01 | locus YAL021C, strain ccr4, active compounds read low 0.973 | locus YAL026C, strain drs2, active compounds read low 0.992 | locus YAL030W, strain snc1, active compounds read low 0.989 | locus YBL061C, strain skt5, active compounds read low 0.999 | locus YBR009C, strain hhf1, active compounds read low 0.991 | locus YBR021W, strain FUR4, active compounds read low 1.01 | locus YBR023C, strain chs3, active compounds read low 0.993 | locus YBR171W, strain sec66, active compounds read low 0.987 | locus YBR229C, strain ROT2, active compounds read low 0.997 | locus YBR231C, strain swc5, active compounds read low 1.01 | locus YBR279W, strain paf1, active compounds read low 1 | locus YCL011C, strain gbp2, active compounds read low 0.979 | locus YCL016C, strain dcc1, active compounds read low 0.982 | locus YCL029C, strain bik1, active compounds read low 1.01 | locus YCL061C, strain MRC1, active compounds read low 0.982 | locus YCL069W, strain vba3, active compounds read low 0.993 | locus YCR088W, strain abp1, active compounds read low 0.988 | locus YDL005C, strain med2, active compounds read low 0.98 | locus YDL035C, strain GPR1, active compounds read low 1.03 | locus YDL040C, strain nat1, active compounds read low 0.988 | locus YDL074C, strain BRE1, active compounds read low 1.02 | locus YDL101C, strain DUN1, active compounds read low 1 | locus YDL134C, strain PPH21, active compounds read low 1 | locus YDL185W, strain tfp1, active compounds read low 0.984 | locus YDL192W, strain arf1, active compounds read low 1 | locus YDR001C, strain nth1, active compounds read low 0.987 | locus YDR069C, strain doa4, active compounds read low 0.999 | locus YDR101C, strain arx1, active compounds read low 0.998 | locus YDR137W, strain rgp1, active compounds read low 0.97 | locus YDR150W, strain NUM1, active compounds read low 1.01 | locus YDR159W, strain sac3, active compounds read low 0.964 | locus YDR162C, strain NBP2, active compounds read low 1.01 | locus YDR195W, strain ref2 0.98 | locus YDR297W, strain sur2, active compounds read low 0.983 | locus YDR318W, strain mcm21, active compounds read low 0.994 | locus YDR334W, strain swr1, active compounds read low 0.975 | locus YDR335W, strain msn5, active compounds read low 1.02 | locus YDR388W, active compounds read low 0.996 | locus YDR392W, strain spt3, active compounds read low 0.991 | locus YDR502C, strain sam2, active compounds read low 1 | locus YEL003W, strain gim4, active compounds read low 0.997 | locus YEL037C, strain rad23, active compounds read low 0.989 | locus YEL061C, strain CIN8 (second series), active compounds read low 0.998 | locus YEL061C, strain CIN8, active compounds read low 1.01 | locus YER015W, strain faa2, active compounds read low 0.992 | locus YER016W, strain bim1, active compounds read low 0.976 | locus YER110C, active compounds read low 1 | locus YER111C, strain swi4, active compounds read low 0.979 | locus YER155C, strain BEM2 (second series), active compounds read low 0.975 | locus YER155C, strain BEM2, active compounds read low 1.01 | locus YER167W, strain BCK2, active compounds read low 1 | locus YFR010W, strain ubp6, active compounds read low 0.995 | locus YGL078C, strain dbp3, active compounds read low 0.979 | locus YGL086W, strain mad1, active compounds read low 0.998 | locus YGL167C, strain pmr1, active compounds read low 1 | locus YGL173C, strain kem1, active compounds read low 0.997 | locus YGL227W, strain vid30, active compounds read low 0.978 | locus YGL240W, strain doc1, active compounds read low 1.02 | locus YGL248W, strain PDE1, active compounds read low 1 | locus YGL253W, strain hxk2, active compounds read low 0.99 | locus YGR078C, strain PAC10, active compounds read low 1.02 | locus YGR135W, strain pre9, active compounds read low 1.03 | locus YGR229C, strain SMI1, active compounds read low 1.01 | locus YGR252W, strain gcn5, active compounds read low 0.976 | locus YHR013C, strain ard1, active compounds read low 0.963 | locus YHR027C, strain rpn1, active compounds read low 1 | locus YHR030C, strain SLT2, active compounds read low 1 and 0.961 | locus YHR079C, strain IRE1 (second series), active compounds read low 1 | locus YHR079C, strain IRE1, active compounds read low 0.959 | locus YHR094C, strain hxt1, active compounds read low 0.997 | locus YHR129C, strain ARP1, active compounds read low 0.995 | locus YHR142W, strain chs7, active compounds read low 1.02 | locus YHR200W, strain rpn10, active compounds read low 1 | locus YIL066C, strain RNR3, active compounds read low 1.01 | locus YIL073C, strain SPO22, active compounds read low 1.03 | locus YIL125W, strain kgd1, active compounds read low 0.971 | locus YIR030C, strain dcg1, active compounds read low 1.01 | locus YJL092W, strain hpr5, active compounds read low 0.979 | locus YJL095W, strain BCK1 (second series), active compounds read low 0.985 | locus YJL095W, strain BCK1, active compounds read low 1.02 and 0.968 | locus YJL115W, strain asf1, active compounds read low 0.984 | locus YJL129C, strain trk1, active compounds read low 0.983 | locus YJL134W, strain LCB3, active compounds read low 1.01 | locus YJL154C, strain vps35, active compounds read low 0.988 | locus YJL164C, strain tpk1, active compounds read low 0.98 | locus YJL166W, strain qcr8, active compounds read low 0.995 | locus YJL168C, strain set2, active compounds read low 0.995 | locus YJL187C, strain SWE1 (second series), active compounds read low 1 | locus YJL187C, strain SWE1, active compounds read low 0.971 | locus YJR043C, strain POL32, active compounds read low 1.03 | locus YJR066W, strain TOR1, active compounds read low 0.887
